An excerpt weighted towards active compounds, which were near 1.9% of everything screened.
HTR5A inv ctr: HTR5A inverse agonists in luminescence cell assay, primary screen, counter-screen for OPRM1-OPRD1 heterodimer inverse agonist project, full-deck HTS; 5-hydroxytryptamine receptor 5A (Homo sapiens), P47898; HTR5A cell line, inverse agonism; inhibition, % at 9.3 µM; 340,000 tested, 0.083% active; in the data active = inhibition mostly above about 23%, no sharp cut-off; inactive = mostly below about 18%;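 also: 0% = cells with DMSO and 100% = no-cell wells with DMSO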
MsrA act: bovine MsrA enzyme activators, primary screen, biochemical, absorbance, HTS | activation, % at 10.6 µM | purified bovine MsrA, absorbance read-out | AID 602163, 2012 | 360,000 tested, 0.3% active; in the data active = activation above about 7.5%;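 also: 0% = vehicle and 100% = reference activator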
MsrA inh: bovine MsrA enzyme inhibitors, primary screen, biochemical, absorbance, HTS; Methionine sulfoxide reductase A (Bos taurus); purified bovine MsrA, absorbance read-out; inhibition, % at 15.5 µM; 360,000 tested, 0.75% active; in the data active = inhibition above about 4.5%;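 also: 0% = vehicle wells with enzyme and 100% = reference inhibitor wells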
OPRM1-OPRD1 inv: inverse agonists of MOR-DOR heterodimerization, primary screen, cell-based, luminescence; cell-based MOR-DOR heterodimer luminescence, inverse agonism; inhibition, % at 9.3 µM; 340,000 tested, 0.21% active; in the data active = inhibition above about 22%, passing the limit was not always enough;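 also: 0% = cells with DMSO and 100% = wells without cells with DMSO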
Target sequence (P35372 whole entry, looked up): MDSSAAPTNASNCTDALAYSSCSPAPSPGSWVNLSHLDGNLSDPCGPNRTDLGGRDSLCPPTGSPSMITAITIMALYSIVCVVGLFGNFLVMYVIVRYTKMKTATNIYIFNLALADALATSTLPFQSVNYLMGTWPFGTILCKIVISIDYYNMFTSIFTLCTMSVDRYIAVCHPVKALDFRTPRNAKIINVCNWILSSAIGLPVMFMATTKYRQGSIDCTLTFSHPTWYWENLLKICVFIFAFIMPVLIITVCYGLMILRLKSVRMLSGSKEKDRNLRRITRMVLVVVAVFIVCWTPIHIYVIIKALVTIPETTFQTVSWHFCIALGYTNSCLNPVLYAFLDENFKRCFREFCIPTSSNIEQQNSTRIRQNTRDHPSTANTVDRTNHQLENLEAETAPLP
Target sequence (P41143 whole entry, looked up): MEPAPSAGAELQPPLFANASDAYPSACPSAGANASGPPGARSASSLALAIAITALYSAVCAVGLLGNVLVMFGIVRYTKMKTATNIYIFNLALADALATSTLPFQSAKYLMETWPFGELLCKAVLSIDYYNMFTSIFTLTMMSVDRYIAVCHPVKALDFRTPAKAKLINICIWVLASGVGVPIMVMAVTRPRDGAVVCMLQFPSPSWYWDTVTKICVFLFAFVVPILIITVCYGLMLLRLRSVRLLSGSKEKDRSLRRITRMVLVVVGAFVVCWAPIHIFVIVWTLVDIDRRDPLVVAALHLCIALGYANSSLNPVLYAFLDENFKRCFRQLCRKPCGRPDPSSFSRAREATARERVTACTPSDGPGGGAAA
OPRM1-OPRD1 ag: agonists of OPRM1-OPRD1 heterodimerization, primary screen, cell-based, luminescence; cells; activation, % at 9.3 µM; 340,000 tested, 0.3% active; in the data active = activation above about 18%;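 also: 0% = vehicle-treated cells and 100% = reference agonist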
HTR5A ag ctr: HTR5A agonists in luminescence cell assay, primary screen, counter-screen for OPRM1-OPRD1 heterodimer agonist project, full-deck HTS. 5-hydroxytryptamine receptor 5A (Homo sapiens), P47898. cell-based. activation, % at 9.3 µM. 340,000 tested, 0.61% active; in the data active = activation mostly above about 9.5%, no sharp cut-off; inactive = mostly below about 7.6%;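 also: 0% = cells with vehicle only and 100% = reference agonist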
MsrA act confirm: bovine MsrA activators, retest, confirmation, biochemical, absorbance, HTS | shares compounds with MsrA act | purified bovine MsrA, absorbance read-out | activation, % at 10.6 µM | 1,000 tested, 12% active | AID 602270, 2012; in the data active = activation above about 4%;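 also: enzyme coupled to thioredoxin and thioredoxin reductase with NADPH; 0% = vehicle wells and 100% = reference activator wells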
* = called active by the depositor; / = no result given.

SMILES	HTR5A inv ctr	MsrA act	MsrA inh	OPRM1-OPRD1 inv	OPRM1-OPRD1 ag	HTR5A ag ctr	MsrA act confirm
COc1cccc(C(=O)N[C@@H](CC(C)C)C(=O)N2CCC[C@H]2C(=O)NCc2ccccc2)c1	/	/	0	/	/	/	/
N#CCOC(=O)c1cc(S(=O)(=O)N2CCCCC2)ccc1N1CCOCC1	7	12*	0	5	-1	-1	-3
O=C(Nc1cccc(C(=O)O)c1)Nc1cccc2ccccc12	-21	8.3*	0	10	-2	6	-1
CCOC(=O)C1=CN(Cc2cccc(F)c2)S(=O)(=O)N(CC)C1CCc1ccccc1 (stereo not given)	-2	8.6*	0	16	-3	1	1
CCOC(=O)N(C)c1c(CC)nc2c(OCc3cccc(Cl)c3)cccn12	/	9.2*	1	/	/	/	-3
CCN1/C(=C/c2ccc3ccccc3[n+]2CCCS(=O)(=O)[O-])C=Cc2cc(C)ccc21	13	-11	0	13	-3	-4	/
CC1CCN(C(=O)c2ncn3c2C(=O)N[C@H](C)C3)CC1	/	/	1	/	/	/	/
O=C(COC(=O)c1ccc([N+](=O)[O-])s1)c1ccc[nH]1	14	27*	1	-3	1	-3	9.5*
COC(=O)[C@]12C[C@H](CC(=O)N3CCCC3)C(=O)N(CCC3=CCCCC3)C1=C[C@H](COCc1ccccc1)O[C@@H]2C	/	/	1	/	/	/	/
COc1cccc(C(=O)Nc2cccc3ccccc23)c1	-29	20*	1	10	-2	5	-1
CCS(=O)(=O)Nc1cccc(-c2cn3c(n2)SCC3)c1	-6	7.7*	-1	12	-2	1	1
C/C(=N\Nc1nc(N2CCCCC2)nc(N2CCOCC2)n1)c1ccccc1O	/	-1	0	/	/	/	/
Cc1ccc(-c2ccnc(=S)[nH]2)cc1	6	9.4*	0	10	-2	-6	6.2*
CC(C)(C)c1ccc(C#C[C@@H]2C=C[C@@H](O)[C@@H](COC(=O)Nc3ccccc3)O2)cc1	/	/	0	/	/	/	/
Cc1cc(N2CCN(C(=O)OC(C)(C)C)C[C@@H]2C)ccc1N1CCS(=O)(=O)CC1	/	/	0	/	/	/	/
COc1ccccc1-c1cccc2c3c([nH]c12)[C@@H]1C[C@H]2[C@@H](C(=O)N1CC3)[C@H](C)ON2C	/	/	0	/	/	/	/
CCOc1ccc2nc(NC(=S)N(C)C)sc2c1	2	8.1*	1	5	-1	1	-7
COC(=O)c1ccc(C2=NOC(C)(c3nnc(Cc4ccccc4)o3)C2)cc1 (stereo not given)	-1	8.9*	0	-6	1	0	-1
CCNC1=C(Cl)C(=O)c2ccccc2C1=O	-5	12*	0	-35	6	-1	4.0*
C/C(=C\C(=O)O)C(=O)Nc1nccs1	19	-5	-1	16	-4	-6	/
Cc1ccc(-c2cn3cccnc3n2)cc1	-2	-4	4	-7	1	1	/
CCOc1ccccc1CNC(=O)c1cc2oc3ccccc3c2n1CC	-3	8.1*	0	-10	2	3	-4
COC(=O)C1=C(C)N(C)C(=NCC2CC2)NC1c1ccccc1C(F)(F)F (stereo not given)	/	/	0	/	/	/	/
C[C@H]1CN(C(=O)OC(C)(C)C)CCN1c1ccc(N2CCS(=O)(=O)CC2)c(C#N)c1	/	/	2	/	/	/	/
CCn1c(SCC(=O)N2CCN(S(=O)(=O)c3ccccc3)CC2)nnc1-c1cccs1	-20	9.6*	1	4	-1	8	-1
SMILES	HTR5A inv ctr	MsrA act	MsrA inh	OPRM1-OPRD1 inv	OPRM1-OPRD1 ag	HTR5A ag ctr	MsrA act confirm
Cc1ccccc1C1=CC(=O)CC(C)(C)C1=O	/	/	0	/	/	/	/
Cc1ccc(OCCOC(=O)c2sc(=S)n(C)c2C)cc1	-7	-4	-1	-3	1	2	/
Cc1cccc(C)c1OCc1cc(C(=O)NCC2CCCCC2)no1	-6	8	-1	-16	3	-1	/
CC(c1nnnn1C1CCCCC1)N(Cc1ccccc1)Cc1cccnc1 (stereo not given)	4	11*	1	6	-1	-1	1
Cc1cc(NC(=O)c2ccc(Cl)cc2)n(CCOC(=O)c2ccc(Cl)cc2)n1	-32	9.1*	0	-35	8	2	1
CCOC(=O)C(=O)N(C)c1c(CC)nc2c(OCCC3CCCCC3)cccn12	/	8.2*	0	/	/	/	1
O=C(CCCc1ccccc1)NCCC1=CCCCC1	-10	8.5*	1	18	-3	4	-2
Nc1nc2ncccc2cc1C(=O)NC1CC1	/	/	2	/	/	/	/
C#CC(C)(O)C1CC(CC(=O)O)C1(C)C (stereo not given)	4	10*	/	5	-1	-1	-2
Cc1ccc(C(=O)COC(=O)C(C)N2C(=O)C3C4CCC(C4)C3C2=O)cc1C (stereo not given)	8	-7	1	14	-2	-1	/
CC1CCN(CCCNC(=O)c2ccc3c(=O)n(Cc4ccc(Cl)cc4)c(=S)[nH]c3c2)CC1	6	8.2*	2	0	0	-2	-3
CCOC(=O)N1CCN(c2c(F)cc3[nH]c(=S)[nH]c3c2Br)CC1	24	12*	1	-11	2	8	-3
C=CCN=C1NC(c2ccccc2C(F)(F)F)C(C(=O)OC)=C(C)N1Cc1ccccc1C(F)(F)F (stereo not given)	/	/	0	/	/	/	/
O=C(Nc1ccc2c(c1)OCCO2)NC12CC3CC(CC(C3)C1)C2	15	9.1*	0	-3	1	-3	1
COC(=O)Nc1nnc(COc2ccccc2)s1	/	8.9*	0	/	/	/	-2
COc1cc(Cl)c(CNC[C@H]2O[C@@H](n3ccc(=O)[nH]c3=O)[C@H](O)[C@@H]2O)c(Cl)c1O	-1	10*	0	10	-2	0	-1
Cc1cccc(C(=O)N2CCCC(N3CCN(c4cccc(Cl)c4)CC3)C2)n1 (stereo not given)	0	17*	0	10	-2	1	-3
O=c1[nH]cccc1-c1nc2ccccc2n1Cc1ccc(F)cc1	7	15*	1	9	-2	-2	-3
COC(=O)[C@]12C[C@H](CC(=O)NCc3cccs3)C(=O)N(CCc3ccc(OC)c(OC)c3)C1=C[C@H](C(C)(C)C)O[C@@H]2C	/	/	0	/	/	/	/
Cc1ccc(NC(=O)COC(=O)c2ccc([N+](=O)[O-])s2)c(C)c1	-14	5	2	-21	3	12	/
CCCCn1nnnc1C(c1cc2ccccc2o1)N1CCCC1 (stereo not given)	/	11*	0	/	/	/	-1
